Out of some 5,500 compounds screened, about 2,000 (36%) were called active. Inconclusive results (about 18%) are left out. Rule as the data show it: active = normalized growth mostly below about 0.91 (no sharp cut-off); inconclusive = no clear call, values can overlap the other calls; inactive = mostly above about 0.92. Some of the results follow.
Assay: chemical genetic growth profiling, strain panel (AID 1159580);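 also: tested at 20 µM; growth read once vehicle control cultures reached saturation at 30 °C; 1 = growth at the plate median or of vehicle wells; lower values mean less growth of the strain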
Settings: growth OD

Measured: normalized growth

CC(Cc1ccc(O)c(O)c1)(NN)C(=O)O (centres undefined)
inactive: S. cerevisiae deletion strains, locus YJR075W, strain HOC1, stronger effect = lower value 1.02 | S. cerevisiae deletion strains, locus YKL009W, strain mrt4, stronger effect = lower value 0.991 | S. cerevisiae deletion strains, locus YKL068W, stronger effect = lower value 0.997 | S. cerevisiae deletion strains, locus YKL085W, strain MDH1 (second series), stronger effect = lower value 0.992 | S. cerevisiae deletion strains, locus YKL085W, strain MDH1, stronger effect = lower value 0.992 | S. cerevisiae deletion strains, locus YKL160W, strain elf1, stronger effect = lower value 1.01 | S. cerevisiae deletion strains, locus YKL190W, strain CNB1, stronger effect = lower value 0.991 | S. cerevisiae deletion strains, locus YKR001C, strain vps1, stronger effect = lower value 1 | S. cerevisiae deletion strains, locus YKR026C, strain gcn3, stronger effect = lower value 0.988 | S. cerevisiae deletion strains, locus YKR091W, strain srl3, stronger effect = lower value 1.01 | S. cerevisiae deletion strains, locus YLL001W, strain dnm1, stronger effect = lower value 1.01 | S. cerevisiae deletion strains, locus YLL026W, stronger effect = lower value 1.01 | S. cerevisiae deletion strains, locus YLL041C, strain sdh2, stronger effect = lower value 1.01 | S. cerevisiae deletion strains, locus YLR027C, strain aat2, stronger effect = lower value 1.01 | S. cerevisiae deletion strains, locus YLR039C, strain RIC1, stronger effect = lower value 1.04 | S. cerevisiae deletion strains, locus YLR058C, strain SHM2, stronger effect = lower value 1.01 | S. cerevisiae deletion strains, locus YLR102C, strain apc9, stronger effect = lower value 1.02 | S. cerevisiae deletion strains, locus YLR113W, strain HOG1, stronger effect = lower value 0.918 | S. cerevisiae deletion strains, locus YLR221C, strain rsa3, stronger effect = lower value 1.01 | S. cerevisiae deletion strains, locus YLR258W, strain gsy2, stronger effect = lower value 0.999 | S. cerevisiae deletion strains, locus YLR262C, strain YPT6 (second series), stronger effect = lower value 0.978 | S. cerevisiae deletion strains, locus YLR262C, strain YPT6, stronger effect = lower value 1.03 | S. cerevisiae deletion strains, locus YLR268W, strain sec22, stronger effect = lower value 0.996 | S. cerevisiae deletion strains, locus YLR320W, strain mms22, stronger effect = lower value 1.02 | S. cerevisiae deletion strains, locus YLR330W, strain CHS5, stronger effect = lower value 1 | S. cerevisiae deletion strains, locus YLR342W, strain FKS1 (second series), stronger effect = lower value 0.966 | S. cerevisiae deletion strains, locus YLR342W, strain FKS1, stronger effect = lower value 0.992 | S. cerevisiae deletion strains, locus YLR357W, strain rsc2, stronger effect = lower value 0.973 | S. cerevisiae deletion strains, locus YLR370C, strain arc18, stronger effect = lower value 1.01 | S. cerevisiae deletion strains, locus YLR371W, strain rom2, stronger effect = lower value 1.01 | S. cerevisiae deletion strains, locus YLR384C, strain iki3, stronger effect = lower value 0.976 | S. cerevisiae deletion strains, locus YLR418C, strain cdc73, stronger effect = lower value 1.07 | S. cerevisiae deletion strains, locus YML016C, strain PPZ1, stronger effect = lower value 0.999 | S. cerevisiae deletion strains, locus YML032C, strain rad52, stronger effect = lower value 1.01 | S. cerevisiae deletion strains, locus YML120C, strain ndi1, stronger effect = lower value 0.99 | S. cerevisiae deletion strains, locus YML124C, strain tub3, stronger effect = lower value 1.01 | S. cerevisiae deletion strains, locus YMR058W, strain fet3, stronger effect = lower value 0.987 | S. cerevisiae deletion strains, locus YMR078C, strain ctf18, stronger effect = lower value 1.02 | S. cerevisiae deletion strains, locus YMR125W, strain sto1, stronger effect = lower value 1 | S. cerevisiae deletion strains, locus YMR129W, stronger effect = lower value 0.997 | S. cerevisiae deletion strains, locus YMR205C, strain PFK2, stronger effect = lower value 1.04 | S. cerevisiae deletion strains, locus YMR223W, strain ubp8, stronger effect = lower value 0.996 | S. cerevisiae deletion strains, locus YMR231W, strain pep5, stronger effect = lower value 1.01 | S. cerevisiae deletion strains, locus YMR263W, strain SAP30, stronger effect = lower value 0.988 | S. cerevisiae deletion strains, locus YMR307W, strain GAS1, stronger effect = lower value 1.05 | S. cerevisiae deletion strains, locus YNL067W, strain RPL9B, stronger effect = lower value 0.966 | S. cerevisiae deletion strains, locus YNL071W, strain lat1, stronger effect = lower value 0.993 | S. cerevisiae deletion strains, locus YNL183C, strain NPR1, stronger effect = lower value 0.912 | S. cerevisiae deletion strains, locus YNL209W, strain ssb2, stronger effect = lower value 0.993 | S. cerevisiae deletion strains, locus YNL233W, strain BNI4, stronger effect = lower value 0.982 | S. cerevisiae deletion strains, locus YNL248C, strain rpa49, stronger effect = lower value 1.01 | S. cerevisiae deletion strains, locus YNL250W, strain rad50, stronger effect = lower value 1 | S. cerevisiae deletion strains, locus YNL271C, strain bni1, stronger effect = lower value 1.01 | S. cerevisiae deletion strains, locus YNL298W, strain CLA4, stronger effect = lower value 1.02 | S. cerevisiae deletion strains, locus YNL307C, strain MCK1, stronger effect = lower value 1.02 | S. cerevisiae deletion strains, locus YNL322C, strain KRE1 (second series), stronger effect = lower value 1 | S. cerevisiae deletion strains, locus YNL322C, strain KRE1, stronger effect = lower value 0.999 | S. cerevisiae deletion strains, locus YNR049C, strain mso1, stronger effect = lower value 1.01 | S. cerevisiae deletion strains, locus YNR052C, strain pop2, stronger effect = lower value 1.01 | S. cerevisiae deletion strains, locus YOL006C, strain TOP1, stronger effect = lower value 0.989 | S. cerevisiae deletion strains, locus YOL012C, strain htz1 0.764 | S. cerevisiae deletion strains, locus YOL147C, strain pex11, stronger effect = lower value 1.01 | S. cerevisiae deletion strains, locus YOR001W, strain rrp6, stronger effect = lower value 0.987 | S. cerevisiae deletion strains, locus YOR061W, strain CKA2, stronger effect = lower value 1 | S. cerevisiae deletion strains, locus YOR069W, strain VPS5, stronger effect = lower value 1.03 | S. cerevisiae deletion strains, locus YOR070C, strain gyp1, stronger effect = lower value 1 | S. cerevisiae deletion strains, locus YOR080W, strain dia2, stronger effect = lower value 1 | S. cerevisiae deletion strains, locus YOR083W, strain WHI5, stronger effect = lower value 0.996 | S. cerevisiae deletion strains, locus YOR106W, strain vam3, stronger effect = lower value 0.984 | S. cerevisiae deletion strains, locus YOR136W, strain idh2, stronger effect = lower value 1.01 | S. cerevisiae deletion strains, locus YOR144C, strain elg1, stronger effect = lower value 1 | S. cerevisiae deletion strains, locus YOR184W, strain ser1, stronger effect = lower value 1.03 | S. cerevisiae deletion strains, locus YOR231W, strain MKK1, stronger effect = lower value 0.955 | S. cerevisiae deletion strains, locus YOR265W, strain rbl2, stronger effect = lower value 0.993 | S. cerevisiae deletion strains, locus YOR270C, strain vph1, stronger effect = lower value 1.11 | S. cerevisiae deletion strains, locus YOR290C, strain snf2, stronger effect = lower value 1 | S. cerevisiae deletion strains, locus YOR316C, strain cot1, stronger effect = lower value 1.01 | S. cerevisiae deletion strains, locus YPL051W, strain arl3, stronger effect = lower value 0.991 | S. cerevisiae deletion strains, locus YPL055C, strain LGE1, stronger effect = lower value 0.926 | S. cerevisiae deletion strains, locus YPL078C, strain atp4, stronger effect = lower value 0.991 | S. cerevisiae deletion strains, locus YPL106C, strain sse1, stronger effect = lower value 0.918 | S. cerevisiae deletion strains, locus YPL240C, strain hsp82, stronger effect = lower value 1 | S. cerevisiae deletion strains, locus YPL256C, strain CLN2, stronger effect = lower value 0.968 | S. cerevisiae deletion strains, locus YPR119W, strain clb2, stronger effect = lower value 1.01 | S. cerevisiae deletion strains, locus YPR141C, strain kar3, stronger effect = lower value 0.999 | S. cerevisiae deletion strains, locus YPR163C, strain tif3, stronger effect = lower value 1.01 | S. cerevisiae deletion strains, locus YPR167C, strain met16, stronger effect = lower value 1.02 | S. cerevisiae deletion strains, strain wtn01, stronger effect = lower value 1.01 | S. cerevisiae strains, strain wild type, stronger effect = lower value 0.988

From PubChem BioAssay AID1159580 (chemical genetic matrix, 2015)
